FLuc inh: inhibitors of firefly luciferase. P08659. purified firefly luciferase, luminescence, 8 min. Potency, µM (top dose mostly 57.1 µM), inactives show at the top dose activity change, negative = inhibition, actives largely listed as inhibitors. 72,000 tested, 2.2% active; note: % is set by controls: 0 for no effect and ±100 for the full control effect; nearly all actives have a fitted effect of over 40% in size
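Firefly luciferase (PKLight detection mix) with 10 uM ATP in pH 7.2 imidazole buffer (KCl, MgCl2, Tween 20, BSA). Compounds tested across a concentration series (qHTS). Luminescence read after 8 min at ambient temperature.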
ALOX15 inhib: blocks human 15-lipoxygenase activity; 74,000 tested, 1.4% active; P16050; Potency, µM (highest dose often 57.1 µM), for the others: at the top dose activity change, negative = inhibition, hits mostly inhibitors; purified 15hLO-1, xylenol orange hydroperoxide absorbance; note: % is set by controls: 0 for no effect and ±100 for the full control effect; nearly all actives have a fitted effect of over 55% in size
Target sequence (P16050 whole entry, looked up): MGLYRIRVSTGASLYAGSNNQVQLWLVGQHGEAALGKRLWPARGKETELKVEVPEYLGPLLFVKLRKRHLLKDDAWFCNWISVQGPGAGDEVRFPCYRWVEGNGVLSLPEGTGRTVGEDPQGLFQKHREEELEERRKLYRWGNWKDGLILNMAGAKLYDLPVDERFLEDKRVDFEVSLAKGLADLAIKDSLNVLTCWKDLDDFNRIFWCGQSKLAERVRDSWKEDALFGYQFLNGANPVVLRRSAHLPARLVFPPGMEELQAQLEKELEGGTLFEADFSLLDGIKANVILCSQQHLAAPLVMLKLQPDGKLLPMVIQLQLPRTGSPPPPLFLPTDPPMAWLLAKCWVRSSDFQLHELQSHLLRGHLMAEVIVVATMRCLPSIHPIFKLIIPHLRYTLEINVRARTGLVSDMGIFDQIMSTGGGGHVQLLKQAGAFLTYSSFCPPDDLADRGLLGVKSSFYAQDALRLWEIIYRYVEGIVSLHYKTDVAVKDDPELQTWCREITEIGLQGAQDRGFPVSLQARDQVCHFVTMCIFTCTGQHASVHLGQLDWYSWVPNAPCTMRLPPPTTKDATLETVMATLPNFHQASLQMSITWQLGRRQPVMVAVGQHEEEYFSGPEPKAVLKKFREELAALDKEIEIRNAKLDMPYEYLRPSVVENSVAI
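Inhibition is scored from a chromogenic endpoint. After 15 min enzyme-compound contact, arachidonic acid (50 uM final) reacts 6 min with 40 nM 15hLO-1 at room temperature, then Fe-XO reagent is added for 30 min and absorbance ratio recorded.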
TSHR agonist: TSH receptor (human) agonism; P16473; HEK293-CNG-TSHR cells (CNG channel as cAMP sensor), membrane potential dye, cAMP; Potency, µM (series often up to 57.1 µM), inactives show at the highest dose activation, most hits filed as activators; 73,000 tested, 0.48% active; AID 926; active = well fitted activation curve with a large enough effect in the main read-out, with a control signal flat, not every such curve was filed as active; inconclusive = small, poorly fitted or top-dose-only effect, or a change in a side signal; inactive = no such curve, though single readings can be large or run the other way; % of control where 0% means no effect;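 note: the control signal comes from parental cells without the receptor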
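cAMP rise detected as CNG-channel membrane depolarization by fluorescent dye (emission 590 nm), 30 min after compound, following 60 min dye loading containing 100 uM RO 20-1724 at room temperature. Cells: TSHR/CNG HEK 293, with parental CNG HEK 293 as control.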
Bst PK mod: alters activity of Bacillus stearothermophilus pyruvate kinase | purified pyruvate kinase, luminescence ATP production; ribose 5-phosphate activator present at AC10 | Potency, µM | 51,000 tested, 1.2% active | AID 361; in the data active = potency below about 11 µM; inconclusive = mostly about 12 µM to 25 µM;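 the screen sought inhibitors and activators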;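 note: scaled between full activation by ribose 5 phosphate and full inhibition by luteolin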
Tau fil binding: binds recombinant human tau filaments; P10636; recombinant tau filaments, thioflavin S fluorescence, 15 h; filaments grown with octadecylsulfate alongside compound; Potency, µM (series often up to 57.1 µM), inactives show at the top dose activity change, negative = inhibition; 71,000 tested, 2% active; AID 596;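 note: % is set by controls: 0 for no effect and ±100 for the full control effect; actives lower thioflavin S fluorescence by blocking filaments or displacing dye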
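Assay mix: 1 uM His-tagged tau, 30 uM sodium octadecylsulfate, thioflavine S dye in HEPES/NaCl/DTT buffer. Compound is added prior to the inducer. Fluorescence after 15 h at 37 C.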
HEK293 cAMP ctrl: counter-screen for TSHR agonists: cAMP increase in parental HEK293; parental HEK293 CNG cAMP sensor, membrane potential fluorescence; Potency, µM (series often up to 57.1 µM), inactives show at the top dose activation, hits mostly activators; 73,000 tested, 2.5% active; AID 938; note: % of control where 0% means no effect; nearly all actives have a fitted effect of over 55% in size
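Parental HEK 293 cells stably expressing a cAMP-gated CNG channel were loaded with membrane potential dye containing 100 uM RO 20-1724 for 60 min. Compound added for 30 min; depolarization read as fluorescence intensity at 590 nm.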
Active calls of the source: *; i = inactive; ? = inconclusive; . = not tested or not shown; [ ] = dose if it differs, or a comment. Sampled rows, rich in hits. Any-hit rate of the full collection: about 7.8%. Unless noted, calls come from the whole dose curve; as a rule, active = well fitted curve in the direction sought with a large enough effect; inconclusive = small, poorly fitted or top-dose-only effect, or another doubt; inactive = no such curve, though single readings can be large; an effect the other way counts as inactive or inconclusive. Potency is the fitted concentration of half-maximal effect.

SMILES | FLuc inh | ALOX15 inhib | TSHR agonist | Bst PK mod | Tau fil binding | HEK293 cAMP ctrl
Cc1c(N=Cc2nc3ccccc3n2C)c(=O)n(-c2ccccc2)n1C | 4µM* | 11% | 0% | . | 5% | 2%
O=C(C1CC1)N1CCc2cc(Br)cc(S(=O)(=O)N3CCN(c4ccccn4)CC3)c21 | 3% | -17% | ? | >57 | 37% | 16µM*
CC1(C)OC2CC3C4CC(F)C5=CC(=O)C=C[C@@]5(C)[C@@]4(F)C(O)C[C@@]3(C)[C@]2(C(=O)CO)O1 (stereo partly drawn) | . | -3% | . | . | . | .
COC(=O)c1cc(NCc2cccs2)ccc1N1CCOCC1 | -1% | 20µM* | -28% | >57 | -13% | -12%
CCCCCCn1c(SCC(C)C)nc2c1c(=O)[nH]c(=O)n2C | 1% | -1% | ? | >57 | 22% | 25µM*
CN(C)S(=O)(=O)c1cc(C(=O)NCCCn2ccc3ccccc32)ccc1Cl | 1% | -19% | ? | >57 | 4% | 25µM*
C#CCCCC(=S)Nc1ccccc1 | . | . | -2% | . | 8% | 3%
CCOC(=O)c1nn(-c2ccccc2)c(C(=O)OCC)c1N | -1% | 1% | 8% | >57 | 5% | 5%
COc1ccccc1-c1nc(N(C)Cc2ccco2)c2ccccc2n1 | -1%[2.29 µM] | -22% | ? | . | 7.9µM* | 25µM*
N#Cc1cc2c(nc1SCc1cccnc1)CCC2 | 1% | 0% | 15% | >57 | 4% | 18%
CCCCn1c(SCc2ccc(Cl)cc2)nc2c1c(=O)[nH]c(=O)n2C | -3% | -21% | ? | >57 | 21% | ?
O=C1c2ccccc2C(Nc2ccc(F)c(Cl)c2)N1c1ccccn1 (stereo not drawn) | 0% | -13% | 20µM* | . | 320% | 13%
O=C(N1CCOCC1)N1CCN(Cc2ccccc2)CC1 | -2% | -10% | -2% | >57 | 9% | 8%
CC1=C(C(=O)OCc2ccccc2)C(C2CC2)NC(=O)N1CCCCCC(=O)O (stereo not drawn) | . | -22% | ? | . | 68% | 20µM*
COc1ccc(-n2c(SCCC#N)nnc2-c2cc(Cl)ccc2OC)cc1Cl | 2% | -15% | 14% | >57 | 15% | 26%
CCOc1ccc2nc(N3CCCCCC3)sc2c1 | 13µM* | 1% | 11% | i | 7% | -17%
Cc1cc(C)n(-c2nc(NCC3CCCO3)c3c4c(sc3n2)COC(C)(C)C4)n1 (stereo not drawn) | -3% | 80% | ? | >57 | 20% | 25µM*
CN[C@@H]1[C@H](O)[C@H](NC)[C@@H]2O[C@]3(O)C(=O)C[C@@H](C)O[C@H]3O[C@@H]2[C@H]1O | -2%[11.4 µM] | . | 1% | . | 40µM* | 3%
O=C(NC12CC3CC(CC(C3)C1)C2)N1CCN(C(=O)C2CCCO2)CC1 (stereo not drawn) | 0% | 2% | -2% | >57 | 0% | 0%
CC(=O)Nc1ccc(C(=O)Nc2ccc3c(c2)OCO3)cc1 | -15% | 6% | -10% | >57 | 20µM* | 5%
COc1ccc(NC(=O)N2CCCC3(CCN(C(C)=O)CC3)C2)cc1 | 1%[11.4 µM] | 2% | 3% | . | -3% | 35%
COc1ccccc1CCn1c(=O)c(-c2ccc(Cl)cc2)nc2cncnc21 | 2%[11.4 µM] | -12% | ? | . | 13µM* | ?
OC(CN1CCNCC1)Cn1c2ccc(Br)cc2c2cc(Br)ccc21 (stereo not drawn) | . | ? | -2% | . | . | -7%
COc1ccc2nc(NC(=O)CN3CCN(C)CC3)sc2c1 | -7% | -6% | 3% | >57 | 8% | 16%
COc1ccccc1C(=O)Nc1cc(Cl)ccc1O | -1%[25.5 µM] | . | . | >26 | . | .
SMILES | FLuc inh | ALOX15 inhib | TSHR agonist | Bst PK mod | Tau fil binding | HEK293 cAMP ctrl
Cc1onc(-c2ccccc2)c1C(=O)Nc1nnc(COc2ccc(Cl)cc2)s1 | -3% | 7.9µM* | ? | >57 | 3% | ?
Cc1cccc(NC(=O)c2ccccc2C(=O)O)c1 | 0% | 5% | 0% | . | -8% | 3%
COc1ccccc1CCn1c(=O)c(-c2cccs2)nc2cncnc21 | 1%[11.4 µM] | -15% | ? | . | -6% | ?
COCCn1nnnc1C(c1cccs1)N1CCN(c2nc3ccccc3s2)CC1 (stereo not drawn) | 2% | -7% | 13% | >57 | 11% | 20%
COc1ccc(-c2noc(CN(C(=O)c3ccc(OC(C)=O)cc3)C(C)C)n2)cc1OC | -3% | 3% | 25µM* | >57 | 10% | 1%
CC(=O)OC[C@H]1O[C@@H](O/N=C(\C)CCN2CCCCc3nc(C)c(C)cc32)[C@H](OC(C)=O)[C@@H](OC(C)=O)[C@H]1OC(C)=O | 0%[11.4 µM] | 1%[11.4 µM] | 0%[11.4 µM] | . | . | -9%[11.4 µM]
O=C(Nc1cccnc1)C1CCCN1S(=O)(=O)c1ccc(Cl)c(Cl)c1 (stereo not drawn) | 2% | -3% | 21% | 4.7* | -1% | 4%
OCCN1CCN(c2nc(N3CCCCC3)nc(N3CCCCC3)n2)CC1 | 1% | 0%[11.4 µM] | 17%[11.4 µM] | . | 4µM* | 8%[11.4 µM]
Cc1ccnc(N2CCC(C(=O)Nc3cccc(C(F)(F)F)c3)CC2)n1 | -2% | -7% | ? | >57 | 8% | 20µM*
CCOC(=O)C1CCN(C(=O)Nc2ccc3c(c2)nc(C)n3C)CC1 | -1% | 2% | 5% | >57 | 2% | 1%
c1cn2cc(-c3ccc4c(c3)OCO4)nc2s1 | 7.9µM* | ? | 6% | 8.9* | -32% | 6%
C=CCCCCCCCCCCCc1ccco1 | . | -15% | . | . | . | .
CCOC(=O)c1[nH]c(C)c(CN(CCc2ccccc2)S(C)(=O)=O)c1C | -11% | -16% | 32µM* | . | 102% | 20%
COc1ccc(Nc2cc(C(=O)NCCCN3CCN(C)CC3)c3ccccc3n2)c(OC)c1 | -20% | -16% | -6%[11.4 µM] | . | 13µM* | 16%
CN(Cc1ccco1)c1ncnc2ccc(-c3ccccc3C#N)cc12 | 1%[2.29 µM] | 3% | ? | . | 17% | ?
O=C(c1ccc(Cc2nc3ccccc3[nH]2)cc1)N1CCCCC1 | . | -9% | 1% | . | . | -19%
CN(C)C1CCN(C(=O)c2ccc(-n3c(=O)c(=O)[nH]c4ccccc43)cc2)C1 (stereo not drawn) | . | -6% | -5% | . | . | -11%
CC1(C)O[C@H]2[C@@H](O1)[C@@H](On1nnc3ccc(Cl)cc31)O[C@@H]2[C@@H]1COC(C)(C)O1 | 4%[11.4 µM] | 16%[11.4 µM] | 1%[11.4 µM] | . | 6%[11.4 µM] | 8%[11.4 µM]
O=C(Nc1cccc(-c2nc3cccnc3s2)c1)c1ccco1 | 20µM* | -3% | 4% | ? | 13% | 3%
Cc1ccc(S(=O)(=O)N2CCCCC2C(=O)NCc2ccco2)cc1 (stereo not drawn) | 3% | -16% | 16µM* | >57 | 1% | 3%
CCNc1ncc2nc(CCc3ccccc3)c(=O)n(C3CC3)c2n1 | -2%[11.4 µM] | -8% | ? | . | 102% | ?
Clc1ccc(-c2nnc(NC3=NCCCCC3)o2)cc1 | 2.5µM* | 6% | -12% | 6.4* | 19% | -1%
